# Jurkat NFkB inh – lowers PMA/ionomycin-induced NF-kB signal in Jurkat cells; PMA/ionomycin-induced NF-kB luciferase reporter, luminescence; inhibition, % at 4 µM; 330,000 tested, 0.53% active; in the data active means inhibition above about 50%
# Shn3 3UTR inh – Schnurri-3 reporter inhibition in Clone20 osteoblasts; Clone20 osteoblast Shn3 3'UTR firefly luciferase, 24 h; inhibition, % at 12.5 µM; 360,000 tested, 0.52% active; AID 588674;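 active means mean inhibition of at least 75% with every replicate also reaching 75%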;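 further: 0% = median of neutral control wells and 100% = pilot-screen positive control compound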
# Gli-Sufu antag – antagonists of Gli-Sufu signaling; 340,000 tested, 0.74% active; Sufu-KO-LIGHT fibroblasts, Gli luciferase reporter luminescence; inhibition, % at 5 µM;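 active means inhibition above about 55%, limit read from the data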;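 further: 0% = DMSO-treated cells and 100% = wells with medium but no cells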
# Mdm2 MdmX PPI – disrupts the human Mdm2-MdmX interaction. 330,000 tested, 3% active. O15151+Q00987. SaOS-2 split-luciferase Mdm2/MdmX complementation, luminescence. inhibition, % at 8 µM;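 active means inhibition of at least 50% at 8 µM in the primary screen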
# 697 NFkB inh – inhibitors of the PMA/ionomycin-induced NF-kB reporter in 697 B cells | inhibition, % at 4 µM | 330,000 tested, 0.33% active | 697 B-cell NF-kB luciferase reporter, 16 h | AID 435022; in the data active means inhibition above about 35%
# Mdm2-MdmX conf – confirmation of human Mdm2/MdmX interaction inhibitors | shares compounds with Mdm2 MdmX PPI | inhibition, % at 8 µM | Mdm2-MdmX binding, luminescent assay | 10,000 tested, 55% active | AID 489028; in the data active means inhibition above about 40%
# Full FLuc ctr – counter-screen for Mdm2/MdmX inhibitors: full-length luciferase | AID 504607 | inhibition, % at 8 µM | SaOS-2 full-length luciferase counterscreen, luminescence | shares compounds with Mdm2 MdmX PPI | 6,200 tested, 77% active;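 active means mean inhibition at 8 µM reaching about 37%, which flags the compound as non-specific, limit read from the data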;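 further: p53-null SaOS-2 cells with luciferase driven by a doxycycline-inducible promoter; compound on cells about two nights before reading with doxycycline added after day one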
# An asterisk follows results filed as active; nt = not tested or not shown. In the library only some 3.8% were active in any assay of this set; here they are far more common.
SMILES,Jurkat NFkB inh,Shn3 3UTR inh,Gli-Sufu antag,Mdm2 MdmX PPI,697 NFkB inh,Mdm2-MdmX conf,Full FLuc ctr
COc1ccc(-c2cc(C(F)(F)F)n3ncc(C(=O)NCC4CCCO4)c3n2)cc1OC (stereo not given),18,16,-3,57*,0,3,nt
COc1ccc2[nH]cc(CCNC(=O)Cn3cc(C)c(=O)[nH]c3=O)c2c1,nt,11,1,nt,nt,nt,nt
C[C@@H](C(=O)OCn1nnc2ccccc2c1=O)N1C(=O)C2CCCCC2C1=O (stereo not given in full),12,-5,-3,-10,13,nt,nt
CCOC(=O)c1[nH]c2ccc(OC)cc2c1NC(=S)N1CCN(c2ccccc2OC)CC1,24,-4,2,52*,5,46*,69*
Cc1cnn(-c2cc(N/N=C/c3ccc(F)cc3)ncn2)c1,-27,-12,-3,52*,-18,42*,101*
O=C(Nc1ccc(S(=O)(=O)Nc2nccs2)cc1)c1cccc(N2C(=O)c3ccccc3C2=O)c1,-1,5,-5,9,12,nt,nt
CN(CC(=O)Nc1ccc(F)c(F)c1F)C(=O)CCCSc1nc2ccccc2[nH]1,7,5,0,2,-1,nt,nt
COc1ccccc1NC1=C(N2CCCCC2)C(=O)c2ccccc2C1=O,31,5,12,74*,17,46*,4
CCCNc1nc2ccccc2n2c(C)nnc12,-21,-23,19,58*,33,33,nt
COc1ccccc1C(=O)NC(=O)CSc1nc(C)cs1,10,-16,-2,6,-11,nt,nt
CC(=O)N1CCn2c3c(c4cc(C)ccc42)CCCC31 (stereo not given),-1,-23,-1,7,6,nt,nt
COc1cc2cc(-c3ccc(OC)c(OC)c3C)nc(N)c2cc1OC,47,nt,46,94*,-13,70*,62*
COc1ccc2cc3c(N)nn(C(=O)Cc4c[nH]c5ccccc45)c3nc2c1,45,23,-9,93*,-4,98*,52*
CCCNC(=O)C1(C)CCCN(Cc2ccc(Oc3ccccc3)cc2)C1 (stereo not given),nt,22,nt,nt,nt,nt,nt
COc1ccc(N(C)S(=O)(=O)c2cccc(C(=O)Nc3nc4ccccc4[nH]3)c2)cc1,4,23,7,29,7,nt,nt
CC(Oc1ccc(F)cc1)C(=O)Nc1ccc2ccccc2c1 (stereo not given),-35,3,-4,53*,-91,35,nt
CCCC(=O)NC(c1cccs1)c1cc(Cl)c2cccnc2c1O (stereo not given),-5,80,25,82*,-35,69*,25
O=C(COC(=O)C12CC3CC(CC(C3)C1)C2)Nc1nc2c(F)c(F)c(F)cc2s1,-9,22,0,58*,-4,14,nt
Cc1ccc(S(=O)(=O)N2CCCCC2)cc1NC(=O)c1cc2ccccc2o1,-17,20,0,27,11,nt,nt
CC1CCC(C(C)C)C(OC(=O)Cn2c(-c3ccc(F)cc3)[n+](C)c3ccccc32)C1 (stereo not given),37,72,81*,89*,-106,93*,57*
CCCCn1c(SCC(=O)Nc2ccc(NC(C)=O)cc2)nc2ccccc2c1=O,4,22,21,38,-17,nt,nt
CCN(/C(N)=N/c1nc(C)cc(C)n1)c1ccccc1,7,-25,-7,12,-13,nt,nt
COc1cc(/C=N\NC(=O)c2ccc(-c3ccccc3)cc2)ccc1OCC(N)=O,15,28,1,50*,18,31,nt
CNc1nc(N)c([N+](=O)[O-])c(N2CCCCCC2)n1,-3,-12,10,-14,-12,nt,nt
C=CCC[C@@H](Cc1ccc(F)cc1)C(=O)OC[C@@H](Cc1c[nH]c2ccccc12)NC(=O)[C@@H](CC=C)CC(=O)NCCO,-1,36,-4,35,-4,nt,nt
N#Cc1c(-c2ccncc2)cc(-c2ccc(F)cc2)nc1N,-14,1,28,16,-12,nt,nt
COC(=O)[C@@]1(Cc2ccccc2)[C@H]2C(=O)N(Cc3ccccc3)C(=O)[C@H]2[C@H]2CN=C(SCC(=O)c3ccccc3)N21,nt,-7,2,54*,-1,55*,50*

# Bioassay records deposited in PubChem by several laboratories.
